Test results as given in PubChem BioAssay (NCI).
The panel holds about 79,000 compounds, 15% with a hit somewhere; the sample as a whole holds those more often. The source made the active and inactive calls. Rule as the data show it: active = growth inhibition above about 70%; inactive = the rest.

Assays:
[1] = NCI Yeast Anticancer Drug Screen. Data for the rad52 strain (AID 147);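 also: 0% = growth of vehicle-treated control cultures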; details: S. cerevisiae rad52 mutant growth inhibition, hits give high values
Outline: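 Here a repair-compromised yeast strain receives each compound; its growth is then quantified and normalised to vehicle-only controls.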

[2] = NCI Yeast Anticancer Drug Screen. Data for the wt1 strain (AID 149);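 also: 0% = growth of vehicle-treated wt1 cultures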; details: S. cerevisiae wt1 strain (SPY 50644) growth inhibition, hits give high values
Outline: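 Yeast wt1 strain exposed to compounds; growth inhibition measured relative to vehicle-treated controls.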

[3] = NCI Yeast Anticancer Drug Screen. Data for the rad50EPP+ strain (AID 151);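 also: 0% = growth of vehicle-treated control cultures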; details: S. cerevisiae rad50 mutant strain, hits give high values
Outline: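 Read-out is yeast growth inhibition relative to vehicle; cells used were the rad50EPP+ strain.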

[4] = NCI Yeast Anticancer Drug Screen. Data for the mgt1 strain (AID 153); details: S. cerevisiae mgt1 mutant growth inhibition, hits give high values
Outline: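 Measured: inhibition of mgt1 yeast growth by compound, normalized to vehicle-treated cultures.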

[5] = NCI Yeast Anticancer Drug Screen. Data for the rad50 strain (AID 155);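 also: 0% = growth of vehicle-only cultures of the same strain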; details: S. cerevisiae rad50 strain growth inhibition, hits give high values
Outline: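 Yeast carrying a defined DNA repair defect were exposed to test compounds, and growth was compared with vehicle-treated controls to give percent inhibition.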

[6] = NCI Yeast Anticancer Drug Screen. Data for the mec2-1 strain (AID 157); details: S. cerevisiae mec2-1 strain, hits give high values
Outline: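 Using mec2-1 yeast: add compound, measure growth, express inhibition versus vehicle-treated cultures.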

[7] = NCI Yeast Anticancer Drug Screen. Data for the rad14 strain (AID 159);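 also: 0% = growth of vehicle-treated control cultures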; details: S. cerevisiae rad14 strain growth inhibition, hits give high values
Outline: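 Yeast cells carrying a defined DNA-repair defect were exposed to compounds, and growth inhibition was calculated relative to vehicle-treated control cultures.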

[8] = NCI Yeast Anticancer Drug Screen. Data for the sgs1 mgt1 strain (AID 161);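 also: 0% = growth of cultures given vehicle only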; details: S. cerevisiae sgs1 mgt1 strain, hits give high values
Outline: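 This yeast growth screen uses a strain with defined DNA-repair lesions; compound-treated growth is compared with vehicle-treated growth.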

[9] = NCI Yeast Anticancer Drug Screen. Data for the CLN2oe strain (AID 163);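 also: 0% = growth of vehicle-only control cultures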; details: S. cerevisiae CLN2oe strain, hits give high values
Outline: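 Whole-cell yeast growth assay. A strain engineered for altered cell-cycle control received compound, and inhibition relative to vehicle-treated cultures was recorded.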

[10] = NCI Yeast Anticancer Drug Screen. Data for the cln2 rad14 strain (AID 165);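 also: 0% = growth equal to vehicle treated cultures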; details: S. cerevisiae cln2 rad14 strain, hits give high values
Outline: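 Yeast strain cln2 rad14, bearing defects in cell cycle control and DNA repair, serves as the test system; values reflect growth inhibition compared with vehicle.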

[11] = NCI Yeast Anticancer Drug Screen. Data for the bub3 strain (AID 167); details: S. cerevisiae bub3 mutant strain, hits give high values
Outline: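 Compounds were applied to a genetically altered yeast strain carrying a cell-cycle control defect. Growth inhibition was scored against vehicle-treated controls.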

[12] = NCI Yeast Anticancer Drug Screen. Data for the wt2 strain (AID 169);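 also: 0% = growth of vehicle-treated yeast cultures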; details: S. cerevisiae wt2 strain growth inhibition, hits give high values
Outline: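 Treated yeast vs. vehicle-treated yeast: growth inhibition determined.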

[13] = NCI Yeast Anticancer Drug Screen. Data for the mlh1 strain (AID 171);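 also: 0% = growth of vehicle-treated control cultures of the same strain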; details: S. cerevisiae mlh1 strain growth inhibition, hits give high values
Outline: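 A yeast strain with a defined genetic lesion serves as the test organism. Cultures receive compound or vehicle, and growth is measured.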

[14] = NCI Yeast Anticancer Drug Screen. Data for the sgs1 strain (AID 173);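 also: 0% = growth of vehicle-only control cultures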; details: S. cerevisiae sgs1 mutant, hits give high values
Outline: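 A genetically defined yeast mutant is incubated with the test compound, and its growth is compared to that of the same strain given vehicle.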

[15] = NCI Yeast Anticancer Drug Screen. Data for the mlh1 rad18 strain (AID 175); details: S. cerevisiae mlh1 rad18 strain growth inhibition, hits give high values
Outline: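 Steps: expose repair-defective yeast to compound; measure growth; express inhibition against vehicle-treated controls.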

[16] = NCI Yeast Anticancer Drug Screen. Data for the rad18 strain (AID 177); details: S. cerevisiae rad18 mutant growth inhibition, hits give high values
Outline: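 Measured value is growth inhibition of a yeast strain bearing a DNA repair alteration, referenced to vehicle-treated cells.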

[17] = at 5.0 µM (retest, dose inferred, filed as 0.5)
[18] = at 50.0 µM (retest, dose inferred, filed as 5.0)

Measured: growth inhibition

C=C1CC(Cn2cc(Br)c(=O)[nH]c2=O)(c2ccc(-c3ccccc3)cc2)OC1=O (stereo not drawn)
active: [1]; at 100.0 µM 93% | [2]; at 100.0 µM 83% | [4]; at 100.0 µM 94% | [5]; [18] 98% | [5]; at 50.0 µM 98.3% | [5]; at 100.0 µM 92% | [6]; [18] 98% | [6]; at 50.0 µM 98.4% | [6]; at 100.0 µM 93% | [7]; at 100.0 µM 96% | [8]; [18] 87% | [8]; at 50.0 µM 97.3% | [9]; at 100.0 µM 96% | [10]; [18] 99% | [10]; at 50.0 µM 97.8% | [11]; [18] 99% | [11]; at 50.0 µM 98.2% | [11]; at 100.0 µM 92% | [12]; at 100.0 µM 92% | [13]; at 100.0 µM 94% | [14]; at 100.0 µM 93% | [15]; [18] 99% | [15]; at 50.0 µM 97.2% | [16]; at 100.0 µM 95%
inactive: [1]; at 1.2 µM 2% | [1]; at 3.7 µM 13% | [1]; at 11.0 µM 21% | [1]; at 33.0 µM 41% | [2]; at 1.2 µM 1% | [2]; at 3.7 µM 6% | [2]; at 11.0 µM 15% | [2]; at 33.0 µM 26% | [3]; at 1.2 µM -4% | [3]; at 3.7 µM -5% | [3]; at 11.0 µM 3% | [3]; at 33.0 µM 9% | [3]; at 100.0 µM 16% | [4]; at 1.2 µM 0% | [4]; at 3.7 µM 9% | [4]; at 11.0 µM 29% | [4]; at 33.0 µM 55% | [5]; at 1.2 µM 3% | [5]; at 3.7 µM 7% | [5]; [17] 8% | [5]; at 11.0 µM 17% | [5]; at 33.0 µM 36% | [6]; at 1.2 µM 5% | [6]; at 3.7 µM 15% | [6]; [17] 21% | [6]; at 11.0 µM 40% | [6]; at 33.0 µM 57% | [7]; at 1.2 µM 5% | [7]; at 3.7 µM 15% | [7]; at 11.0 µM 27% | [7]; at 33.0 µM 41% | [8]; [17] 30% | [9]; at 1.2 µM -2% | [9]; at 3.7 µM -5% | [9]; at 11.0 µM 10% | [9]; at 33.0 µM 21% | [10]; [17] 23% | [11]; at 1.2 µM -1% | [11]; at 3.7 µM 1% | [11]; [17] 10% | [11]; at 11.0 µM 25% | [11]; at 33.0 µM 53% | [12]; at 1.2 µM 2% | [12]; at 3.7 µM 10% | [12]; at 11.0 µM 16% | [12]; at 33.0 µM 29% | [13]; at 1.2 µM 2% | [13]; at 3.7 µM 10% | [13]; at 11.0 µM 28% | [13]; at 33.0 µM 41% | [14]; at 1.2 µM 8% | [14]; at 3.7 µM 26% | [14]; at 11.0 µM 37% | [14]; at 33.0 µM 57% | [15]; [17] 68% | [16]; at 1.2 µM 4% | [16]; at 3.7 µM 10% | [16]; at 11.0 µM 10% | [16]; at 33.0 µM 43%
